Consider 40 compounds from PubChem BioAssay (NCATS).

Values joined by “and” are separate entries in the source; they are usually repeats but may differ in a detail not shown here. Equal values may be shown once. Results filed as inconclusive are left out. Active and inactive are the calls of the source. Calls follow the shape of the dose curve; as a rule, active = well fitted cell-killing curve with a large enough effect; inconclusive = small, poorly fitted or top-dose-only effect; inactive = flat fitted curve, though single readings scatter.
% is scaled to controls: 0 for no effect and ±100 for the full control effect.

The nature of this assay: Cellular viability qHTS for adrenocortical cancer (ACC) cell line SW-13 (AID 1963989). Also: nearly all actives have a fitted effect of over 65% in size.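 As to activity (max response): cells grown in serum-free medium with ITS supplement.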 As to conditions: SW-13 ACC cells viability, CellTiter-Glo, 48 h; activity (max response): stronger effect = lower value. The text has this:
PI: Naris Nilubol, MD Surgical Oncology Program, National Cancer Institute (NCI) National Institute of Health (NIH), Bethesda, Maryland Adrenocortical cancer (ACC) is a rare malignancy with poor survival outcomes and few treatment options. Currently, mitotane is the only FDA-approved therapy for ACC. Although adjuvant radiation therapy is rarely utilized, it has the potential to improve survival in select cases. Through a quantitative high-throughput drug screen (qHTS), we identified auranofin (AF), a thioredoxin reductase (TXNRD) inhibitor, as a promising candidate drug. This study aims to evaluate whether AF can enhance the efficacy of radiation therapy in the treatment of ACC. Two human ACC cell lines, SW-13 and NCI-H295R, were screened using the National Center for Advancing Translational Sciences (NCATS) Pharmaceutical Collection (NPC) and the Mechanism Interrogation PlatE (MIPE) library (~4,991 compounds). CellTiter-Glo (Cat # G7570, Promega, Madison, WI) was utilized to measure cell viability. Described herein are the results of the corresponding viability assay.
PROTOCOL TABLE (as described by Inglese J, Shamu CE and Guy RK. 2007) SEQUENCE No. (e.g., 1, 2, 3, etc.); […] (e.g., Cells, Incubation, Reagent, etc.); VALUE; DESCRIPTION. 1; Cells; 5 uL; white, solid-bottom, 1536-well tissue-culture treated plates. 2; Time; overnight culture at 37C with 5% CO2. 3; Compounds and control; 23 nL; Kalypsis pin tool (Wako USA) equipped with a 1536-well pin head to transfer to the assay plates. 4; Time; 48 hours; 37C with 5% CO2. 5; Reagent; 4 uL; CellTiter-Glo luminescent substrate mix. 6; Time; 20 min at room temperature. 7; Detection; Luminescence; ViewLux plate reader NOTES (numbers refer to Sequence numbers above) 1. SW13 cells were harvested from a T175 flask and resuspended in ITS-supplemented DMEM serum-free medium at a concentration of 300 000 cells/mL. Then 5 uL of resuspended cells were dispensed into each well of white, solid-bottom, 1536-well tissue-culture-treated plates using a multidrop combi dispenser. The plates were covered with stainless steel gasket lids. 2-3. The plates were cultured overnight at 37C with 5% CO2. Twenty-three nL of compounds (eight selected concentrations from the NPC / MIPE) or positive control (10 mM stock of bortezomib) in DMSO was transferred to each well of the assay plate using a pin tool (Kalypsys, San Diego, CA, USA). The final concentration of the compounds in the 5 uL assay volume ranged from 0.5 nM to 46 uM. 4-6. After 48 hours of incubation at 37C and 5% CO2, 4 uL of CellTilter-Glo luminescent substrate mix (Promega, Madison, WI, USA) was added to each well. Then the plates were incubated for 20 minutes at room temperature. 7. After incubation, luminescence was measured using a ViewLux plate reader (PerkinElmer, Waltham, MA, USA) with a clear filter was used to measure the number of metabolically competent cells. To determine compound activity in the qHTS assay, the titration-response data for each sample was plotted and modeled by a four-parameter logistic fit yielding IC50 and efficacy (maximal response) values. […] REFERENCES: Inglese J, Shamu CE and Guy RK, Reporting data from high throughput screening of small molecule libraries, Nature Chemical Biology, 2007, 3(8): 438-441. doi.org/10.1038/nchembio0807-438.
(Quantitative high-throughput screening tests each substance at several concentrations.)
Take `CC(=O)NC[C@H]1CN(c2ccc(N3CCOCC3)c(F)c2)C(=O)O1`: the activity (max response) is 5.63% (inactive).
`O=C(CCNNC(=O)c1ccncc1)NCc1ccccc1`: the activity (max response) was -0.798% (inactive).
For the compound `CNC(=O)c1cc(Oc2ccc(NC(=O)Nc3ccc(Cl)c(C(F)(F)F)c3)cc2)ccn1`, the Potency was 8.91 µM (active) and 11.6 µM (active).
`COc1ccc(CN(CCN(C)C)c2ccccn2)cc1`: the activity (max response) is 2.63% (inactive).
On the same count and under the same terms, next, `Cc1c(F)ccc(C(=O)Nc2cc([N+](=O)[O-])ccc2N2CCN(C)CC2)c1Cl`: -19.1% (inactive).
Same read-out and setting: next, `COc1cc(Oc2ccnc3cc(OC)c(OC)cc23)ccc1NC(=O)NC(C)c1nccs1` (stereo not given): 0.628% (inactive).
In the case of `CC(=O)c1cc2c(o1)C(=O)c1ccccc1C2=O`, the Potency was 3.16 µM (active).
For `C=C1CCC[C@]2(C)C=C3OC(=O)C(C)=C3C[C@@H]12`, the activity (max response) is -6.22% (inactive).
`Cc1cc(Nc2cc(N)ncn2)c(=O)n2c1C(=O)NC21CCCCC1`: the activity (max response) is 0.221% (inactive).
The same measure, in the same setting: next, `CN(C(=O)C(Cl)Cl)c1ccc(OC(=O)c2ccco2)cc1`: -5.24% (inactive); `COC(=O)N1CC2(CC2)C[C@H](C(=O)NO)[C@H]1C(=O)N1CCN(c2ccccc2)CC1`: -14.2% (inactive).
As to `Cc1cn([C@@H]2C[C@@H](O)[C@H](CO)O2)c(=O)[nH]c1=O`, the activity (max response) is -17.5% (inactive).
With `COc1ncc(Nc2ncc(C(C)N3CCN(S(C)(=O)=O)CC3)cc2-c2nc(C)nc(N)n2)cc1F` (stereo not given), the activity (max response) was -11.9% (inactive).
Same read-out and setting: next, `Cc1ccc(S(=O)(=O)NC(=O)NN2CC3CCCC3C2)cc1` (stereo not given): 5.83% (inactive) and 9.36% (inactive); `CC(C)(C)C1CCC(CC2=C(O)c3ccccc3C(=O)C2=O)CC1` (stereo not given): 12.3% (inactive); `CCO[C@@H]1OC(=O)C[C@@H]1NC(=O)[C@@H]1CCCN1C(=O)[C@@H](NC(=O)c1ccc(N)c(Cl)c1)C(C)(C)C`: -11.3% (inactive).
On the same count and under the same terms, next, `CC1COC2(CCN(c3nc(=O)c4cc(C(F)(F)F)cc([N+](=O)[O-])c4s3)CC2)O1` (stereo not given): -6.91% (inactive); `CC(N)C12CC3CC(CC(C3)C1)C2` (stereo not given): -5.6% (inactive) and -7.27% (inactive); `CCCc1ccc(OCC(=O)N2CCN(C(=O)COc3ccc(CCC)cc3OC)CC2)c(OC)c1`: 4.95% (inactive).
Consider `Cc1nc(Nc2ncc(C(=O)Nc3c(C)cccc3Cl)s2)cc(N2CCN(CCO)CC2)n1`, for which the Potency was 1.84 µM (active) and 1.41 µM (active).
Regarding `O=C(Cc1cccc(OC(F)(F)F)c1)Nc1ccc(CCCCc2nnc(NC(=O)Cc3ccccn3)s2)nn1`, the activity (max response) is 11.1% (inactive).
On the same count and under the same terms, next, `CC12CCC(CC1)C(C)(C)O2`: 13.8% (inactive).
`CN(C)CCc1c[nH]c2ccc(C[C@H]3COC(=O)N3)cc12`: the activity (max response) was 12.9% (inactive).
As to `CC1=C(/C=C/C(C)=C/C=C/C(C)=C/C(=O)Nc2ccc(O)cc2)C(C)(C)CCC1`, the Potency is 1.84 µM (active).
In the case of `O=C1[C@@H]2[C@H]3CC[C@H](C3)[C@@H]2C(=O)N1CCCCN1CCN(c2ncccn2)CC1`, the activity (max response) was 6.58% (inactive).
On to `CN1CCN(Cc2ccc(NC(=O)Nc3ccc(Oc4cc(NC(=O)C5CC5)ncn4)cc3)cc2C(F)(F)F)CC1`, for which the Potency is 0.316 µM (active).
As for `CCCCOC(=O)c1ccc(O)cc1`, the activity (max response) was -18.3% (inactive).
Consider `CCc1ccc(C(=O)Nc2cc(CN3CCN(C)CC3)cc(C(F)(F)F)c2)cc1C#Cc1cnc2ccnn2c1`, for which the Potency is 10 µM (active).
Consider `CCCCN(CCCC)CCC(O)c1cc2c(Cl)cc(Cl)cc2c2cc(C(F)(F)F)ccc12` (stereo not given), for which the Potency was 5.8 µM (active).
For `CC(=O)Nc1cccc(O)c1`, the activity (max response) is -1.77% (inactive).
The same measure, in the same setting: the value for `CC(C)(C)c1cc(C(=O)O)c(NC(=O)Nc2ccc3[nH]ncc3c2)s1` was -7.47% (inactive).
`NS(=O)(=O)c1cc2c(cc1Cl)NC(C1CC3C=CC1C3)NS2(=O)=O` (stereo not given): the activity (max response) was -7.72% (inactive).
On the same count and under the same terms, next, `CC[C@@H](CO)NCCN[C@@H](CC)CO`: 14% (inactive); `COc1ccc2cc1Oc1cc3c(cc1OC)CC[N+](C)(C)[C@H]3Cc1ccc(cc1)Oc1c(OC)c(OC)cc3c1[C@@H](C2)[N+](C)(C)CC3`: 15.7% (inactive).
On the same count and under the same terms, the value for `OCc1ccccc1O` was 6.34% (inactive); that for `O=C(O)CNC(=O)CNC(=O)CNC(=O)CSC(=O)c1ccccc1` was -23.1% (inactive); that for `CCCCCCCCCCCCCCC[C@H](O)[C@@H](N)CO` was 1.16% (inactive).
Same read-out and setting: the value for `COCCOc1ccc(N2CCN(CCn3ncc4c3nc(N)n3nc(-c5ccco5)nc43)CC2)cc1` was -19.9% (inactive).
For the compound `CCS(=O)(=O)c1ccc(OC)c(C(=O)OC)c1`, the activity (max response) was 10.8% (inactive).
Same read-out and setting: next, `C[C@]12CC[C@@H]3c4ccc(O)cc4CC[C@H]3[C@H]1[C@@H](O)[C@@H](O)[C@H]2O`: -1.98% (inactive).
